Among the data in PubChem BioAssay are z-score and composite z-score values, retold here.

Calls of active or inactive are those of the source.

A short description of test [1]: optical density shifts of acrAB sulA E. coli – strain DRC41, OD650, 48 h, E. coli filamentation inducer project, primary screen (AID 1152).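 Note: E. coli MC1000 strain DRC41 lacking acrAB efflux pump and sulA.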 The conditions noted are these: higher = more signal, called active from +8 up or from −8 down.
A short description of test [2]: probe aLefty1 binding on compound microarray – biochemical, small-molecule microarray, 635/667 nm fluorescence, primary screen (AID 1153).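 Note: score merges spot fluorescence with signal-to-noise ratio from the scanned slide images.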 The conditions noted are these: higher = more signal.
A short description of test [3]: plasmodial surface anion channel blockers, osmotic lysis – cell-based, P. falciparum Indochina, OD700, 1 h, primary screen (AID 1154). The note with it: P. falciparum Indochina infected RBC osmotic lysis, higher = more signal, called active from +8 up or from −8 down.
Test [4] in a line: plasmodial surface anion channel blockers, osmotic lysis – cell-based, P. falciparum Indochina, OD700, 2 h, primary screen (AID 1155).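 Note: lysis reports solute entry through the parasite surface anion channel PSAC.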 The note with it: P. falciparum Indochina infected erythrocytes, higher = more signal, called active from +8 up or from −8 down.
A short description of test [5]: changes in parasitized red cell lysis, either direction – P. falciparum Indochina, OD700, 3 h, PSAC antagonist project, primary screen (AID 1156). The conditions noted are these: P. falciparum-infected erythrocytes, osmotic lysis, higher = more signal, called active from +8 up or from −8 down.
The nature of test [6]: plasmodial surface anion channel blockers, osmotic lysis – cell-based, P. falciparum Indochina, OD700, 18 h, primary screen (AID 1157). The conditions noted are these: P. falciparum Indochina infected erythrocytes, osmotic lysis OD700, 18 h; higher = more signal, called active from +8 up or from −8 down.
Test [7] is described as follows: S6 kinase pathway phospho-S6 level changes – cell-based, A549, cytoblot, luminescence, serum-stimulated, primary screen (AID 1158).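 Note: serum-stimulated A549 lung adenocarcinoma cells; signal is phosphorylated S6 detected by cytoblot immunostaining with HRP secondary.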 The note with it: 5 h, higher = more signal.
Test [8] has as its target NADPH oxidase 2 (Homo sapiens) (UniProt P04839). The test can be described thus: compounds shifting NOX2 Amplex Red fluorescence – cell-based, HEK293-NOX2, PMA-stimulated, NOX inhibitor project, primary screen (AID 1159). Note: test concentration not given here. The conditions noted are these: 45 min, higher = more signal, called active from +8 up or from −8 down.
Test [9] has as its target NADPH oxidase 4 (Homo sapiens) (UniProt Q9NPH5). Description: compounds shifting NOX4 Amplex Red fluorescence – cell-based, HEK293-NOX4, tetracycline-induced, NOX inhibitor project, primary screen (AID 1160). The conditions noted are these: HEK293-NOX4, Amplex Red H2O2 fluorescence, 45 min; higher = more signal, called active from +8 up or from −8 down.
The target in test [10] is NADPH oxidase 5 (Homo sapiens) (UniProt Q96PH1). Description: compounds shifting NOX5 Amplex Red fluorescence – cell-based, HEK293-NOX5, NOX inhibitor project, primary screen (AID 1161). The conditions noted are these: HEK293-NOX5, ionomycin, 45 min, higher = more signal.
Test [11] in a line: compound effects on lung adenocarcinoma cell viability – A549, calcein-AM fluorescence, 48 h, basal, profiling panel (AID 1162). Note: test concentration not given here. The conditions noted are these: higher = more signal.
Test [12] in a line: compound effects on differentiated 3T3-L1 adipocyte viability – cell-based, 3T3-L1 adipocytes, calcein-AM fluorescence, 48 h, basal, profiling panel (AID 1163). Note: test concentration not given here. The note with it: 3T3-L1 adipocytes viability, higher = more signal.
Test [13] is described as follows: compound effects on hepatocellular carcinoma cell viability – HepG2, calcein-AM fluorescence, 48 h, basal, profiling panel (AID 1164). Note: test concentration not given here. The conditions noted are these: higher = more signal.
Test [14] is described as follows: compound effects on multiple myeloma cell viability – MM1S, calcein-AM fluorescence, 48 h, basal, profiling panel (AID 1165). Note: test concentration not given here. The conditions noted are these: higher = more signal.
The nature of test [15]: calcein-AM signal in unstimulated myeloma cells – cell-based, calcein-AM fluorescence, 48 h, PK04 Diversity Set, profiling panel (AID 1166).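 Note: cells grown under basal conditions without added stimulus; test concentration not given here.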 The conditions noted are these: RPMI8226 myeloma viability, higher = more signal.
Test [16] can be described thus: JC-1 mitochondrial signal, unstimulated HepG2 cells – cell-based, JC-1 fluorescence, 24 h, 100 nL compound, profiling panel (AID 1167). Note: test concentration not given here. The note with it: HepG2 mitochondrial potential, higher = more signal.
A short description of test [17]: JC-1 mitochondrial signal, unstimulated adipocytes – cell-based, JC-1 fluorescence, 3T3-L1 adipocytes, 24 h, 100 nL compound, profiling panel (AID 1168). Note: test concentration not given here. The conditions noted are these: JC-1 mitochondrial fluorescence, higher = more signal, called active from +8 up or from −8 down.
A short description of test [18]: JC-1 mitochondrial signal, unstimulated myeloma cells – cell-based, JC-1 fluorescence, RPMI8226, 24 h, 100 nL compound, profiling panel (AID 1169). Note: test concentration not given here. The conditions noted are these: JC-1 mitochondrial potential fluorescence, higher = more signal.
The nature of test [19]: JC-1 mitochondrial signal, unstimulated MM1S myeloma – cell-based, JC-1 fluorescence, 24 h, 100 nL compound, profiling panel (AID 1170). Note: test concentration not given here. The conditions noted are these: MM1S mitochondrial potential, higher = more signal.
Test [20] in a line: resazurin metabolic signal in A549 cells – cell-based, resazurin fluorescence, 24 h, PK04 Diversity Set, profiling panel (AID 1171). Note: test concentration not given here. The note with it: A549 viability, higher = more signal, called active from +8 up or from −8 down.

NADPH oxidase 2 (Homo sapiens), sequence (P04839 whole entry, looked up): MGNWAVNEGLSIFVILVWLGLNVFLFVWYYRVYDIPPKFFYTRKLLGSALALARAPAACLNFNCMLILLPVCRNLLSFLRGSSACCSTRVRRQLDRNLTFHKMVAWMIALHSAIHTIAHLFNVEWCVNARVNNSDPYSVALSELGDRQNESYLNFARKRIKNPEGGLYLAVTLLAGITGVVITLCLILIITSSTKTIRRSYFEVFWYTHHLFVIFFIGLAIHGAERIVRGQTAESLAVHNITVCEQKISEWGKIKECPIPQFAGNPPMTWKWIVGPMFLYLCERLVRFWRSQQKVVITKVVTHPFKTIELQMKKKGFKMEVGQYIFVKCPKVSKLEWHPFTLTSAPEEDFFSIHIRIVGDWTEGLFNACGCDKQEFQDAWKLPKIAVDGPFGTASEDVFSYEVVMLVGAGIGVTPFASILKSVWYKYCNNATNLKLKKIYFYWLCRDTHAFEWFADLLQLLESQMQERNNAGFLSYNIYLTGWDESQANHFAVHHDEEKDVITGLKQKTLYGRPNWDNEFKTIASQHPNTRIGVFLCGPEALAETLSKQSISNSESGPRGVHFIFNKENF
NADPH oxidase 4 (Homo sapiens), sequence (Q9NPH5 whole entry, looked up): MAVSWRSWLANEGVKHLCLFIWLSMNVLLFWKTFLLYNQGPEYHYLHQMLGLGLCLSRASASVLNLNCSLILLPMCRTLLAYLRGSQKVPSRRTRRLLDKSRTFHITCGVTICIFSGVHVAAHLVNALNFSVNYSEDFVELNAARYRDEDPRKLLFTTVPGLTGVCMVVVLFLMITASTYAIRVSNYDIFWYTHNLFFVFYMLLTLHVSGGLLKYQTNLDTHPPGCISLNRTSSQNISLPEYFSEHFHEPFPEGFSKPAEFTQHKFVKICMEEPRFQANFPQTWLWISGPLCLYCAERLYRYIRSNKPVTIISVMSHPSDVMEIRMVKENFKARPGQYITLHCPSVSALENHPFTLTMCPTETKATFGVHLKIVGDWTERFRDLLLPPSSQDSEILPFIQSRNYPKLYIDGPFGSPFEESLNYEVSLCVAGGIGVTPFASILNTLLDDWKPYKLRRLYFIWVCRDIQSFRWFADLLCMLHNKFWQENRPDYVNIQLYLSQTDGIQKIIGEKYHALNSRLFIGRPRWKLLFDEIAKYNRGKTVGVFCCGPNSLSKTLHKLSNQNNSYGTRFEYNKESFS
NADPH oxidase 5 (Homo sapiens), sequence (Q96PH1 whole entry, looked up): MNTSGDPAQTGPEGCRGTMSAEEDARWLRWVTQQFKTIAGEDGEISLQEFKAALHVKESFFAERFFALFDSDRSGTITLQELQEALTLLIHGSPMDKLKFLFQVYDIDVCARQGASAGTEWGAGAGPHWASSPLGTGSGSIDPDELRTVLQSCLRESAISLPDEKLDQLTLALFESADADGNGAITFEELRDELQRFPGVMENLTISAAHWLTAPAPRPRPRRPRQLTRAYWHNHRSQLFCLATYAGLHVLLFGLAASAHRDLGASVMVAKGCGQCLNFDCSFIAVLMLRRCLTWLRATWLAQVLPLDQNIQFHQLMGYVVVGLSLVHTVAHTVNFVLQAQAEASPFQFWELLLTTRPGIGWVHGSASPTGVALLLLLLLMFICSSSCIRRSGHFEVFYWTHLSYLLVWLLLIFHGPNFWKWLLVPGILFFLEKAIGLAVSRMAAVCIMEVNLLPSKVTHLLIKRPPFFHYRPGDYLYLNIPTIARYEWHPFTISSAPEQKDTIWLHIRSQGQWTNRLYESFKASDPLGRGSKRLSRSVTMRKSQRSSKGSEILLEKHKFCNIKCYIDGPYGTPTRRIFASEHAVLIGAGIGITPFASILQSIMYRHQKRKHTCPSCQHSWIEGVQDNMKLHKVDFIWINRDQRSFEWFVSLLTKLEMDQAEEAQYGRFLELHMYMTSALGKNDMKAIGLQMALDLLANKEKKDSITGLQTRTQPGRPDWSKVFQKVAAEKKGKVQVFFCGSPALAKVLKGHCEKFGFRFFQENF

Take `COc1ccc([Si](C)(C)[C@@H]2[C@@H](CC(=O)N(CCO)Cc3ccccc3)O[C@]3(C(=O)N(Cc4ccc(N5CCC5=O)cc4)c4ccccc43)[C@H]2C)cc1`: the z-score in test [1] was 1.12 (inactive); in test [3], 6.38 (inactive); in test [4], 0.924 (inactive); in [5] it was -0.709 (inactive); in [6] it was -1.27 (inactive); in test [7], 0.838. Further, the z-score was 1.53 (inactive) in test [8]; 1.41 (inactive) in [9]; 3.52 in [10]; -0.361 in test [11]; 2.28 in test [12]; -1.34 in test [13]. Also, the z-score in test [14] is -1.28; in test [15], -3.15; in test [16], 0.768; in test [17], 1.95 (inactive); in [18], -0.944; in test [19], -0.83. The z-score in test [20] is -1.37 (inactive). In [2], this molecule had a composite z-score of -0.399.

On to `COCCOC(=O)N1C(=O)[C@@]2(c3cc(C#CC4(O)CCCCCC4)ccc31)[C@H](c1ccccc1OCCO)N1[C@H](c3ccccc3)[C@H](c3ccccc3)OC(=O)[C@H]1[C@@H]2C(=O)N1CCCCCCC1`, for which the z-score is 0.499 (inactive) in test [1]; 0.257 (inactive) in test [3]; 0.755 (inactive) in test [4]; 0.196 (inactive) in test [5]; 0.653 (inactive) in test [6]; 0.119 in test [7]. Besides, the z-score was 0.297 (inactive) in test [8]; 0.104 (inactive) in test [9]; 1.13 in test [10]; -0.971 in [11]; 0.723 in [12]; 0.818 in test [13]. Further, the z-score is -1.45 in [14]; -1.99 in test [15]; -0.286 in test [16]; 0.454 (inactive) in [17]; -0.557 in [18]; -1.34 in [19]. In [20], the z-score is -0.141 (inactive). Moreover, in test [2], the composite z-score turned out to be 2.49.

Regarding `C=CCC(OC(C)=O)[C@@H]1[C@@H](N(Cc2cc3ccccc3o2)C(=O)Cc2ccc(OC)cc2)c2cc(OCCCO)ccc2N1C(=O)Cc1ccc(OC)cc1` (stereo not given in full), the z-score in test [1] was -0.759 (inactive); in test [3] it was 2.19 (inactive); in test [4], 0.297 (inactive); in test [5], 1.23 (inactive); in [6] it was 0.336 (inactive); in [7], -0.0725. Further, the z-score in test [8] was -0.685 (inactive); in test [9], -0.727 (inactive); in [10], -2.19; in test [11] it was 0.3; in [12] it was 1.71; in test [13], 0.128. For the same molecule, the z-score was 0.708 in test [14]; -1.74 in test [15]; 2.14 in test [16]; -0.184 (inactive) in [17]; -0.566 in test [18]; 0.799 in test [19]. Besides, in test [20], the z-score is -0.914 (inactive). The molecule also returned a composite z-score in test [2] of 0.0091.

With `COc1ccc(NN2C(C(O)c3cc(C(F)(F)F)cc(C(F)(F)F)c3)C=CC3C(=O)N(C4CCCCC4)C(=O)C32)cc1` (stereo not given), the z-score in test [1] was -0.523 (inactive); in test [3], 1.62 (inactive); in test [4], 0.507 (inactive); in test [5] it was 0.545 (inactive); in test [6], 0.632 (inactive); in [7], -0.35. Also, the z-score is -0.934 (inactive) in test [8]; -1.64 (inactive) in [9]; -1.35 in [10]; -0.557 in [11]; -0.826 in test [12]; 0.837 in test [13]. The z-score in test [14] is -0.167; in test [15], -1.31; in test [16], -1.68; in test [17] it was 0.0313 (inactive); in [18], 0.139; in test [19] it was -1.14. For the same molecule, the z-score in test [20] is -0.35 (inactive). In test [2], this molecule gave a composite z-score of 1.41.

For `COCC1=C([C@H](O)CCc2ccccc2)[C@H](CO)n2c(=O)n(-c3ccccc3)c(=O)n2C1`, the z-score in [1] is 3.47 (inactive); in [3] it was 2.67 (inactive); in test [4], -0.913 (inactive); in test [5], -0.618 (inactive); in test [6], -1.61 (inactive); in [7], 1.72. Also, the z-score in test [8] is -0.638 (inactive); in [9], -2.05 (inactive); in [10] it was -0.659; in test [11] it was 0.119; in test [12], 0.102; in [13], 0.925. Further, the z-score in [14] is 0.572; in test [15] it was -0.221; in test [16], -0.835; in test [17], -0.596 (inactive); in [18] it was -0.309; in test [19], -1.37. The z-score in test [20] was -0.619 (inactive). The composite z-score in test [2] is -0.409.
